From PubChem BioAssay AID1159580 (chemical genetic matrix, 2015)
Several values for one entry are separate records, joined by “and”; a condition that tells them apart may be missing. Equal values may be shown once. Hit rate of the full screen: of about 5,500 compounds, about 2,000 (36%) were called active. Another 18% or so got no clear call; they are omitted. Cut-off read from the data, not from the text of the source: active = normalized growth mostly below about 0.91 (no sharp cut-off); inconclusive = no clear call, values can overlap the other calls; inactive = mostly above about 0.92. This is one part of the list.

Assay: chemical genetic growth profiling, strain panel (AID 1159580);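 note: tested at 20 µM; growth read once vehicle control cultures reached saturation at 30 °C; 1 = growth at the plate median or of vehicle wells; lower values mean less growth of the strain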
Conditions: S. cerevisiae deletion strains, growth OD

Measured: normalized growth

CC(=O)[C@H]1CCC2C3C[C@H](C)C4=CC(=O)CC[C@]4(C)C3[C@@H](O)C[C@@]21C (stereo partly drawn)
inactive: locus YAL021C, strain ccr4, active compounds read low 0.988 | locus YAL026C, strain drs2, active compounds read low 0.989 | locus YAL030W, strain snc1, active compounds read low 0.986 | locus YBL061C, strain skt5, active compounds read low 0.988 | locus YBR009C, strain hhf1, active compounds read low 1 | locus YBR021W, strain FUR4, active compounds read low 0.979 | locus YBR023C, strain chs3, active compounds read low 0.983 | locus YBR171W, strain sec66, active compounds read low 0.973 | locus YBR229C, strain ROT2, active compounds read low 0.994 | locus YBR231C, strain swc5, active compounds read low 0.994 | locus YBR279W, strain paf1, active compounds read low 0.99 | locus YCL011C, strain gbp2, active compounds read low 0.964 | locus YCL016C, strain dcc1, active compounds read low 0.953 | locus YCL029C, strain bik1, active compounds read low 0.983 | locus YCL061C, strain MRC1, active compounds read low 0.989 | locus YCL069W, strain vba3, active compounds read low 0.983 | locus YCR088W, strain abp1, active compounds read low 0.98 | locus YDL005C, strain med2, active compounds read low 0.984 | locus YDL035C, strain GPR1, active compounds read low 1.02 | locus YDL040C, strain nat1, active compounds read low 0.987 | locus YDL074C, strain BRE1, active compounds read low 0.98 | locus YDL101C, strain DUN1, active compounds read low 0.993 | locus YDL134C, strain PPH21, active compounds read low 1.01 | locus YDL185W, strain tfp1, active compounds read low 0.965 | locus YDL192W, strain arf1, active compounds read low 0.981 | locus YDR001C, strain nth1, active compounds read low 0.977 | locus YDR069C, strain doa4, active compounds read low 1.02 | locus YDR101C, strain arx1, active compounds read low 0.989 | locus YDR137W, strain rgp1, active compounds read low 0.921 | locus YDR159W, strain sac3, active compounds read low 1.01 | locus YDR162C, strain NBP2, active compounds read low 0.99 | locus YDR195W, strain ref2 0.997 | locus YDR297W, strain sur2, active compounds read low 0.985 | locus YDR318W, strain mcm21, active compounds read low 0.988 | locus YDR334W, strain swr1, active compounds read low 0.963 | locus YDR335W, strain msn5, active compounds read low 0.984 | locus YDR388W, active compounds read low 0.986 | locus YDR392W, strain spt3, active compounds read low 0.897 | locus YDR502C, strain sam2, active compounds read low 0.978 | locus YEL003W, strain gim4, active compounds read low 1 | locus YEL037C, strain rad23, active compounds read low 0.975 | locus YEL061C, strain CIN8 (second series), active compounds read low 0.977 | locus YEL061C, strain CIN8, active compounds read low 0.99 | locus YER015W, strain faa2, active compounds read low 0.992 | locus YER016W, strain bim1, active compounds read low 0.996 | locus YER110C, active compounds read low 0.969 | locus YER111C, strain swi4, active compounds read low 0.982 | locus YER155C, strain BEM2 (second series), active compounds read low 1 | locus YER155C, strain BEM2, active compounds read low 0.991 | locus YER167W, strain BCK2, active compounds read low 0.986 | locus YFR010W, strain ubp6, active compounds read low 0.986 | locus YGL078C, strain dbp3, active compounds read low 0.991 | locus YGL086W, strain mad1, active compounds read low 1.01 | locus YGL167C, strain pmr1, active compounds read low 0.971 | locus YGL173C, strain kem1, active compounds read low 0.995 | locus YGL227W, strain vid30, active compounds read low 0.978 | locus YGL240W, strain doc1, active compounds read low 1.02 | locus YGL248W, strain PDE1, active compounds read low 0.984 | locus YGL253W, strain hxk2, active compounds read low 0.976 | locus YGR135W, strain pre9, active compounds read low 0.939 | locus YGR252W, strain gcn5, active compounds read low 1.06 | locus YHR013C, strain ard1, active compounds read low 0.945 | locus YHR027C, strain rpn1, active compounds read low 0.98 | locus YHR030C, strain SLT2, active compounds read low 0.996 and 0.986 | locus YHR079C, strain IRE1 (second series), active compounds read low 0.98 | locus YHR079C, strain IRE1, active compounds read low 0.966 | locus YHR094C, strain hxt1, active compounds read low 0.984 | locus YHR129C, strain ARP1, active compounds read low 0.995 | locus YHR142W, strain chs7, active compounds read low 0.95 | locus YHR200W, strain rpn10, active compounds read low 0.981 | locus YIL066C, strain RNR3, active compounds read low 0.993 | locus YIL073C, strain SPO22, active compounds read low 0.899 | locus YIL125W, strain kgd1, active compounds read low 0.996 | locus YIR030C, strain dcg1, active compounds read low 0.975 | locus YJL092W, strain hpr5, active compounds read low 0.977 | locus YJL095W, strain BCK1 (second series), active compounds read low 0.982 | locus YJL095W, strain BCK1, active compounds read low 0.969 and 0.976 | locus YJL115W, strain asf1, active compounds read low 0.973 | locus YJL129C, strain trk1, active compounds read low 0.959 | locus YJL134W, strain LCB3, active compounds read low 0.99 | locus YJL154C, strain vps35, active compounds read low 0.972 | locus YJL164C, strain tpk1, active compounds read low 0.997 | locus YJL166W, strain qcr8, active compounds read low 0.979 | locus YJL168C, strain set2, active compounds read low 0.994 | locus YJL187C, strain SWE1 (second series), active compounds read low 0.993 | locus YJL187C, strain SWE1, active compounds read low 0.985 | locus YJR043C, strain POL32, active compounds read low 1.03 | locus YJR066W, strain TOR1, active compounds read low 0.925
